From article PMC7862700, “An all-to-all approach to the identification of sequence-specific readers for epigenetic DNA modifications on cytosine” come the findings set out here.

Common to all, as to experiment: DAPPL (digital affinity profiling via proximity ligation, sequencing); 10 mM Tris-HCl pH 7.5, 50 mM NaCl, 1 mM DTT, 4% glycerol, room temperature, 30 min; GST-TFs on glutathione beads, 16-mer random dsDNA library, 0.1% formaldehyde crosslink after washing; high values mean tight binding
One test concerns the target T1, FEV (Homo sapiens, UniProt Q99581 1-238).
T1 sequence: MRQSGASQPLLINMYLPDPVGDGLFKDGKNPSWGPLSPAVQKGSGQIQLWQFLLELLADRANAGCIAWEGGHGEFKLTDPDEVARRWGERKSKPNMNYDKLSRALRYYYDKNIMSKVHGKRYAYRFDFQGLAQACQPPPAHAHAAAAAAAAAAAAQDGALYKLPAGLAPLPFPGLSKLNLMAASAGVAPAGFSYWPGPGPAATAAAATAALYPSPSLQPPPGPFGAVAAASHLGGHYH
The note with it: protein: recombinant; tags: N-terminal GST; dsDNA, one strand shown. The method, boiled down: (§1)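 GST fusions of human transcription factors were expressed in yeast and captured with glutathione beads. Once given DNA barcodes and pooled alongside a tag-only sample, they were incubated for 30 min at room temperature with 200 nmole of a random double-stranded 16-mer DNA library in Tris/NaCl/DTT/glycerol buffer, then washed, crosslinked (0.1% formaldehyde), proximity-ligated, PCR-amplified and sequenced on an Illumina NextSeq500. The binding signal of each hexamer is its read frequency for a factor divided by its frequency for the tag-only sample.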

The next test has as its target ETV5 (Homo sapiens, UniProt P41161 1-510). To be noted: protein: recombinant; tags: N-terminal GST; dsDNA, one strand shown. The method, boiled down: as §1
The target of the next test is HSF1 (Homo sapiens, UniProt Q00613 1-529). The note with it: protein: recombinant; tags: N-terminal GST; chain copies: 3; dsDNA, one strand shown. The method, boiled down: as §1
For the next test, the target named is T2, SPIC (Homo sapiens, UniProt Q8N5J4 1-248).
T2 sequence: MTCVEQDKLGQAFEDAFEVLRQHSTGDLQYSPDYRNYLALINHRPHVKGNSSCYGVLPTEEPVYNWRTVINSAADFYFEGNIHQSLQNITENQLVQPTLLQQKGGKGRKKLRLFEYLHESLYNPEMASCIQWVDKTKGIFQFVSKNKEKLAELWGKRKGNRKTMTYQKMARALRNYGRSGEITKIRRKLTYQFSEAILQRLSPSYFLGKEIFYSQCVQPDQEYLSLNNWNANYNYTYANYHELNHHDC
The note with it: protein: recombinant; tags: N-terminal GST; dsDNA, one strand shown. The method, boiled down: as §1

For a further test, the target named is ELF4 (Homo sapiens, UniProt Q99607 1-663). To be noted: protein: recombinant; tags: N-terminal GST; dsDNA, one strand shown. The method in brief:
as §1

Another test has as its target T3, ELK4 (Homo sapiens, UniProt P28324-2 1-405).
T3 sequence: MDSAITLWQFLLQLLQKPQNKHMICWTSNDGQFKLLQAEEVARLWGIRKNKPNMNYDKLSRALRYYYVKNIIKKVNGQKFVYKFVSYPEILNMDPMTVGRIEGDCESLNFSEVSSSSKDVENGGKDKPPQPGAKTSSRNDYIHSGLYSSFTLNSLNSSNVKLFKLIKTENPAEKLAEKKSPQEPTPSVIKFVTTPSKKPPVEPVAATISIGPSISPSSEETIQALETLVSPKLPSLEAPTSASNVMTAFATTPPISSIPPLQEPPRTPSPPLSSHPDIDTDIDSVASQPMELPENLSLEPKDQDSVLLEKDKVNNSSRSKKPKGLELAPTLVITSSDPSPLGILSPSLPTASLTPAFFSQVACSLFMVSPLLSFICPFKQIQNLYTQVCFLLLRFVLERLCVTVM
The note with it: protein: recombinant; tags: N-terminal GST; dsDNA, one strand shown. The method, boiled down:
as §1

The next test addresses T4, ETV2 (Homo sapiens, UniProt O00321 1-342).
T4 sequence: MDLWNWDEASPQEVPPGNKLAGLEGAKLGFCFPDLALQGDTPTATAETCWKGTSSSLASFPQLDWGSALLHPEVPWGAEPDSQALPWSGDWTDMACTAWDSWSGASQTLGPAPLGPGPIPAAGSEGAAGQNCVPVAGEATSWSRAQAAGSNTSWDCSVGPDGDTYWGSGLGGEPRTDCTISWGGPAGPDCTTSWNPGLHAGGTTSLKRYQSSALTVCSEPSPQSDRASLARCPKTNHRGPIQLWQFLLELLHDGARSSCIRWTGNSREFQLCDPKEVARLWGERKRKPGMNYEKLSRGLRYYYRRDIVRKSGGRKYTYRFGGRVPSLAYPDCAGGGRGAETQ
The note with it: protein: recombinant; tags: N-terminal GST; dsDNA, one strand shown. The method in brief:
as §1

A further test deals with T5, ELF3 (Homo sapiens, UniProt P78545 1-371).
T5 sequence: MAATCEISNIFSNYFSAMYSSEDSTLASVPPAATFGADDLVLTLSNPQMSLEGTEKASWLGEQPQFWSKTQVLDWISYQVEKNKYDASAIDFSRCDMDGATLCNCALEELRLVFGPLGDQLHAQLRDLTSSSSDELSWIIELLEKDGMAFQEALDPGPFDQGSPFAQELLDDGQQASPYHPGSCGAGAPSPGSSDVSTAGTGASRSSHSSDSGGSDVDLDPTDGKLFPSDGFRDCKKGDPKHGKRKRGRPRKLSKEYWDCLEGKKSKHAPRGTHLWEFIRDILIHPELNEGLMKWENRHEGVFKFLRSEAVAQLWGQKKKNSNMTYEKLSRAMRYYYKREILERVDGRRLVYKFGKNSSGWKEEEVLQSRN
To be noted: protein: recombinant; tags: N-terminal GST; dsDNA, one strand shown. The method, boiled down: as §1

Another test deals with CRX (Homo sapiens, UniProt O43186 1-299). The note with it: protein: recombinant; tags: N-terminal GST; dsDNA, one strand shown. The method in brief: as §1
Another test concerns the target ETV1 (Homo sapiens, UniProt P50549 1-477). To be noted: protein: recombinant; tags: N-terminal GST; dsDNA, one strand shown. The method, boiled down: as §1
The target of a further test is T6, ERF (Homo sapiens, UniProt P50548 1-548).
T6 sequence: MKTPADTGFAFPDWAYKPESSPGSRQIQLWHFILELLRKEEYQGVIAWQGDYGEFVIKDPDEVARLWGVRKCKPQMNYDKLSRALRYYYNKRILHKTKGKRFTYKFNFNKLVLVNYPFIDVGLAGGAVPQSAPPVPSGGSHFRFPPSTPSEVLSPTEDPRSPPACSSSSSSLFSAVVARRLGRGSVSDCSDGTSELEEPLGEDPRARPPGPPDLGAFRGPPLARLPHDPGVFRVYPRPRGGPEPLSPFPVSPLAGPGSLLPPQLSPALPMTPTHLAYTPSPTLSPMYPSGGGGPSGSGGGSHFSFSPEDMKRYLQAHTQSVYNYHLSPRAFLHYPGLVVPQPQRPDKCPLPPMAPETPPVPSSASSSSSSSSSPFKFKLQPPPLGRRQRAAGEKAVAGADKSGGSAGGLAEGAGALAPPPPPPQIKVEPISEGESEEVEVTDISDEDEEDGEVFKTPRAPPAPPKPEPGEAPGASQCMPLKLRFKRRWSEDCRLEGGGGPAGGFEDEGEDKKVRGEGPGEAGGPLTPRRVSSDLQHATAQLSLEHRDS
To be noted: protein: recombinant; tags: N-terminal GST; dsDNA, one strand shown. The method in brief: as §1

In the next test the target is T7, ETV3L (Homo sapiens, UniProt Q6ZN32 1-361).
T7 sequence: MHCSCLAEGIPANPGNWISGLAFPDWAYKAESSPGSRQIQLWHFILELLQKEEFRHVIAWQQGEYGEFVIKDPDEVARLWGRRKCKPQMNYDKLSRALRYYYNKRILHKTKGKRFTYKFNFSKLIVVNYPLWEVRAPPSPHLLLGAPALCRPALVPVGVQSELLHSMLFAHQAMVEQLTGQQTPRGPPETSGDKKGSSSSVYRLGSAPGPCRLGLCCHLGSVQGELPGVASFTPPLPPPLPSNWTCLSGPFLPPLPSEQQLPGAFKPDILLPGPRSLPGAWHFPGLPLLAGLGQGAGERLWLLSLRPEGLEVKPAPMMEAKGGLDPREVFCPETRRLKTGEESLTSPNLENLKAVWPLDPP
To be noted: protein: recombinant; tags: N-terminal GST; dsDNA, one strand shown. The method, boiled down: as §1

A further test deals with T8, ETS2 (Homo sapiens, UniProt P15036 1-469).
T8 sequence: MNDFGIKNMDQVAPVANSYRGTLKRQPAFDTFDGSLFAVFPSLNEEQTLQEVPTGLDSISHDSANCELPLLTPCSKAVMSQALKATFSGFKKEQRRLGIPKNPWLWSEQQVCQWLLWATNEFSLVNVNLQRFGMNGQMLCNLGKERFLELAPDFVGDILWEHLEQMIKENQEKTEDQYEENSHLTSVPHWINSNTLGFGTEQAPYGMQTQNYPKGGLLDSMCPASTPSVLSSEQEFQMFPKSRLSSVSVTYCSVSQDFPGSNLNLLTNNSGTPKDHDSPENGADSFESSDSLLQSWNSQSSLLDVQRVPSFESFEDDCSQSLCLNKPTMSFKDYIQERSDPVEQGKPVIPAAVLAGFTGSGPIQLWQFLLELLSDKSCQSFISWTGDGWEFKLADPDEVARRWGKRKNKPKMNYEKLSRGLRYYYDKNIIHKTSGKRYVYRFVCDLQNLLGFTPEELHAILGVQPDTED
To be noted: protein: recombinant; tags: N-terminal GST; dsDNA, one strand shown. The method in brief:
as §1

The next test has as its target T9, SPDEF (Homo sapiens, UniProt O95238 1-335).
T9 sequence: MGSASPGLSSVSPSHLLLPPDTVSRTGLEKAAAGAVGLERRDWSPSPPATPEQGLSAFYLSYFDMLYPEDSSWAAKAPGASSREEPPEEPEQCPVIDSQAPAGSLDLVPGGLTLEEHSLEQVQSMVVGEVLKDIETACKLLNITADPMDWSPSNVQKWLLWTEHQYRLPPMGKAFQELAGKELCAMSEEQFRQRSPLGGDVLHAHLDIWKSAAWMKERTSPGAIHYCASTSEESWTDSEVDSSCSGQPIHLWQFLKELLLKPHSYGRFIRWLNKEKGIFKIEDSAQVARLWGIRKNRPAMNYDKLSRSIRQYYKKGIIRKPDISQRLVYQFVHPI
To be noted: protein: recombinant; tags: N-terminal GST; dsDNA, one strand shown. The method, boiled down: as §1

The target of the next test is T10, ETV7 (Homo sapiens, UniProt Q9Y603 1-341).
T10 sequence: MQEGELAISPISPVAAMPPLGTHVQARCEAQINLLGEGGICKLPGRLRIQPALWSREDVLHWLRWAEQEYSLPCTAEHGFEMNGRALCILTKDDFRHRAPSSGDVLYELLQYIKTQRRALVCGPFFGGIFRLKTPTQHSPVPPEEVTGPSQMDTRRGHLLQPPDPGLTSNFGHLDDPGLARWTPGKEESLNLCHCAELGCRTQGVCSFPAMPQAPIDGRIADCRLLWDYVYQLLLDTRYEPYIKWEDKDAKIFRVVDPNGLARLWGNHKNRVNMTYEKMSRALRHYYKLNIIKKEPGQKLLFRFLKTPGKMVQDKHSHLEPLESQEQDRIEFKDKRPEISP
To be noted: protein: recombinant; tags: N-terminal GST; dsDNA, one strand shown. The method, boiled down: as §1

The next test deals with T11, ELF5 (Homo sapiens, UniProt Q9UKW6-2 1-255).
T11 sequence: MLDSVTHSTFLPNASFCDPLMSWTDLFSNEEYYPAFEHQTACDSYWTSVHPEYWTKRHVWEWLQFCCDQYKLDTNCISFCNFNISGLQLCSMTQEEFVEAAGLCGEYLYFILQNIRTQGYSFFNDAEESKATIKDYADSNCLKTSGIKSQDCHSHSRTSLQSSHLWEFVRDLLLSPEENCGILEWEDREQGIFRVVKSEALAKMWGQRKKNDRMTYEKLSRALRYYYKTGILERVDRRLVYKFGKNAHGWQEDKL
The note with it: protein: recombinant; tags: N-terminal GST; dsDNA, one strand shown. The method in brief:
as §1

In another test the target is T12, ETV3 (Homo sapiens, UniProt P41162-2 1-143).
T12 sequence: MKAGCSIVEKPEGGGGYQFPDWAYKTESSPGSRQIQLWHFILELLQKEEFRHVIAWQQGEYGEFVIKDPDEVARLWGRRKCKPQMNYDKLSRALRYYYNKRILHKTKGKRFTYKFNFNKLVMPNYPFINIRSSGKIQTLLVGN
The note with it: protein: recombinant; tags: N-terminal GST; dsDNA, one strand shown. The method, boiled down: as §1

The target in a further test is ETV6 (Homo sapiens, UniProt P41212 1-452). To be noted: protein: recombinant; tags: N-terminal GST; dsDNA, one strand shown. The method, boiled down:
as §1

ETV1, sequence (P50549 whole entry): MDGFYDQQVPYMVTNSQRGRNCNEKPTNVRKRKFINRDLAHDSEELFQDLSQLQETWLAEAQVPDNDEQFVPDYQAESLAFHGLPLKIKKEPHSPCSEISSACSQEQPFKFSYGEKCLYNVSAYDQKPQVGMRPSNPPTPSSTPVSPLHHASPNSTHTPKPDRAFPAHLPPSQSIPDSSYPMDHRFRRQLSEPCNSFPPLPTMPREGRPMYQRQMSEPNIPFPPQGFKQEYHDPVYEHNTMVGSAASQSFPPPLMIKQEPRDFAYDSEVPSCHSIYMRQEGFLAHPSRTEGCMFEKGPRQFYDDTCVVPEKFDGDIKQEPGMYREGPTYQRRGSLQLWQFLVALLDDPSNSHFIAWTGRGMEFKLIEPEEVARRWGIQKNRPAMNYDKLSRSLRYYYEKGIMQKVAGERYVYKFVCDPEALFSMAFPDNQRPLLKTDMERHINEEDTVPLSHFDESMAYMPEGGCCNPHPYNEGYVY
ETV6, sequence (P41212 whole entry): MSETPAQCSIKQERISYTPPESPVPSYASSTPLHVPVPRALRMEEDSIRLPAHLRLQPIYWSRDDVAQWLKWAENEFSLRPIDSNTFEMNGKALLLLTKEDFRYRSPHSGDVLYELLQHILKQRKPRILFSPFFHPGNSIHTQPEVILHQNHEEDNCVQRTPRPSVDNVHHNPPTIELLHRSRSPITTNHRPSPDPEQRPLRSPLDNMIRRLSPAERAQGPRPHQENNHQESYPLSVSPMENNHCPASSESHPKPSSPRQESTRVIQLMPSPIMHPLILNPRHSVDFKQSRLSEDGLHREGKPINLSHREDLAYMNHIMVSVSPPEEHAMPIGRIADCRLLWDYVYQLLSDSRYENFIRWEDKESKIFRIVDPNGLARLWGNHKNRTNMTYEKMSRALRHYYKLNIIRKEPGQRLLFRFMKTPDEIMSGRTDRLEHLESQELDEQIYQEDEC
ELF4, sequence (Q99607 whole entry): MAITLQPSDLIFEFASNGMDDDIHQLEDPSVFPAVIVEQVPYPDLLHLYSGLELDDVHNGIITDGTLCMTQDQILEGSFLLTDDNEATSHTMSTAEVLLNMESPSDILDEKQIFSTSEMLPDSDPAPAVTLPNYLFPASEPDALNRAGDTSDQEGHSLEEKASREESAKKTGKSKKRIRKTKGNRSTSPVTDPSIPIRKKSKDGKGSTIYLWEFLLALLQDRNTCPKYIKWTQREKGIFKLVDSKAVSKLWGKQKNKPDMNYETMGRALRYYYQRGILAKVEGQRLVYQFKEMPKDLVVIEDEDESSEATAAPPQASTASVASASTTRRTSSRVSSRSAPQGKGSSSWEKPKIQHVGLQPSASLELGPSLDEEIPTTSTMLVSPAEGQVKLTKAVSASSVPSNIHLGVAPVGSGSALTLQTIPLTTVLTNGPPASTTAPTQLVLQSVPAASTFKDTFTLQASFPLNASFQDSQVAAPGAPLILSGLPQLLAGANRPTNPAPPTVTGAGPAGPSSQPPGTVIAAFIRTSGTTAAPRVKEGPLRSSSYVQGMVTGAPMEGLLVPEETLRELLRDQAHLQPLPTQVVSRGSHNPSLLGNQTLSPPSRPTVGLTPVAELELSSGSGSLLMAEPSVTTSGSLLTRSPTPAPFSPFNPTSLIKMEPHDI
CRX, sequence (O43186 whole entry): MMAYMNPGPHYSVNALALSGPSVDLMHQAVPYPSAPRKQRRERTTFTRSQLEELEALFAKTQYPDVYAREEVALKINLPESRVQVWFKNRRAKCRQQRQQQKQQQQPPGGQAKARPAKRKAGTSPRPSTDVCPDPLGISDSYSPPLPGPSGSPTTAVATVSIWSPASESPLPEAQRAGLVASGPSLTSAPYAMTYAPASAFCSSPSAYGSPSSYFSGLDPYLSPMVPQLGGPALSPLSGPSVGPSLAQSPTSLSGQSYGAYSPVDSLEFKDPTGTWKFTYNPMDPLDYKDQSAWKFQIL
ETV5, sequence (P41161 whole entry): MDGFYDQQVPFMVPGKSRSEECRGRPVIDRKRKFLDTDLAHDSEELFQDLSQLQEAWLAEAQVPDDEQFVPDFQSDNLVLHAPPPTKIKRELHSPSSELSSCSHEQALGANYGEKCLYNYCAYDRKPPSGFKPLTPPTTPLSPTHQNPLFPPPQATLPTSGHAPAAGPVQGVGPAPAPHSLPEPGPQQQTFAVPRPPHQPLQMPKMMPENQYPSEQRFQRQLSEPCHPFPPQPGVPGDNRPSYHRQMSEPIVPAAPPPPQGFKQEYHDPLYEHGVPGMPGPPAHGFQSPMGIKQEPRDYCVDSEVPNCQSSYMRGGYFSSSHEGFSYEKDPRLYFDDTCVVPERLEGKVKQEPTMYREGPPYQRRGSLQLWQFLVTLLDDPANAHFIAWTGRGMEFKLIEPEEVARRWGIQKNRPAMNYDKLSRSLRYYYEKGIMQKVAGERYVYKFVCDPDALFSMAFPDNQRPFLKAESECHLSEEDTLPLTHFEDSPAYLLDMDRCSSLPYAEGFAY
HSF1, sequence (Q00613 whole entry): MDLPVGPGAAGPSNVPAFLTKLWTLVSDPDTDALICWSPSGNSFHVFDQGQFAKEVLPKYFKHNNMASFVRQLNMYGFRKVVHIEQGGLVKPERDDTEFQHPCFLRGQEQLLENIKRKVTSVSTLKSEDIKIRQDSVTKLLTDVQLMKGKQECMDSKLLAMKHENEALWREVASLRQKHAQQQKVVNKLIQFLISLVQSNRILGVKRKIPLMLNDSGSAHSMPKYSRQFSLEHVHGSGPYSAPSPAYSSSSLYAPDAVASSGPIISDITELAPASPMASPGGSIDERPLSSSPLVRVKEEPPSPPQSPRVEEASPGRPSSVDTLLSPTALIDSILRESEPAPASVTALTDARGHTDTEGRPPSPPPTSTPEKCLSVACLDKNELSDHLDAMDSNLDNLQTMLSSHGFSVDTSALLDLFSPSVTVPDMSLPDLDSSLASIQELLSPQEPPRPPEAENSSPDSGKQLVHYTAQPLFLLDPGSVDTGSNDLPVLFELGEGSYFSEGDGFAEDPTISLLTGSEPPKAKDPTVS

As to CCGGCT, the binding signal is 1.8 fold enrichment (6-mer frequency, TF over GST control) with FEV; 1.89 fold enrichment (6-mer frequency, TF over GST control) with ETV5; 1.3 fold enrichment (6-mer frequency, TF over GST control) with HSF1; 1.46 fold enrichment (6-mer frequency, TF over GST control) with SPIC; 1.68 fold enrichment (6-mer frequency, TF over GST control) with ELF4; 1.53 fold enrichment (6-mer frequency, TF over GST control) in the test with ELK4. Besides, the binding signal with ETV2 is 1.84 fold enrichment (6-mer frequency, TF over GST control); with ELF3 it was 1.8 fold enrichment (6-mer frequency, TF over GST control); with CRX, 1.6 fold enrichment (6-mer frequency, TF over GST control); with ETV1, 1.81 fold enrichment (6-mer frequency, TF over GST control); with ERF, 1.59 fold enrichment (6-mer frequency, TF over GST control); with ETV3L, 1.69 fold enrichment (6-mer frequency, TF over GST control). In addition, the binding signal was 1.71 fold enrichment (6-mer frequency, TF over GST control) with ETS2; 2.32 fold enrichment (6-mer frequency, TF over GST control) with SPDEF; 1.74 fold enrichment (6-mer frequency, TF over GST control) with ETV7; 1.92 fold enrichment (6-mer frequency, TF over GST control) with ELF5; 1.7 fold enrichment (6-mer frequency, TF over GST control) with ETV3; 1.77 fold enrichment (6-mer frequency, TF over GST control) in the test with ETV6.
